Bioassay records (PubChem)
Most compounds without a hit are left out; they make up all but 18% or so of the library.
GCN5L2 inh = blocks human GCN5L2 histone acetyltransferase; GCN5L2 HAT assay, ThioGlo1 CoA-SH fluorescence; Potency, µM (highest dose often 58.9 µM), for inactives: at the top dose activity change, negative = inhibition, usual class: inhibitors; actives 0.21% (n = 390,000); AID 504327
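Fluorescence readout, Ex340nm/Em540nm: ThioGlo1 (50uM final) reacts with free CoA thiol released as 20nM GCN5L2 acetylates H3(1-25) peptide (75uM) using acetyl-CoA (70uM). Compound and enzyme sat 15 min beforehand; 20 min room-temperature reaction.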
PLK1 PBD inh = blocks phosphopeptide binding to human PLK1 polo-box domain; Plk1 PBD binding of FITC phosphopeptide, fluorescence polarization; Potency, µM, inactives show max response, negative = inhibition, hits mostly inhibitors; actives 2.8% (n = 360,000); also: series mostly up to about 57 µM; nearly all actives have a fitted effect of over 65% in size
Target sequence (P53350 whole entry, looked up, the tested form may be a part): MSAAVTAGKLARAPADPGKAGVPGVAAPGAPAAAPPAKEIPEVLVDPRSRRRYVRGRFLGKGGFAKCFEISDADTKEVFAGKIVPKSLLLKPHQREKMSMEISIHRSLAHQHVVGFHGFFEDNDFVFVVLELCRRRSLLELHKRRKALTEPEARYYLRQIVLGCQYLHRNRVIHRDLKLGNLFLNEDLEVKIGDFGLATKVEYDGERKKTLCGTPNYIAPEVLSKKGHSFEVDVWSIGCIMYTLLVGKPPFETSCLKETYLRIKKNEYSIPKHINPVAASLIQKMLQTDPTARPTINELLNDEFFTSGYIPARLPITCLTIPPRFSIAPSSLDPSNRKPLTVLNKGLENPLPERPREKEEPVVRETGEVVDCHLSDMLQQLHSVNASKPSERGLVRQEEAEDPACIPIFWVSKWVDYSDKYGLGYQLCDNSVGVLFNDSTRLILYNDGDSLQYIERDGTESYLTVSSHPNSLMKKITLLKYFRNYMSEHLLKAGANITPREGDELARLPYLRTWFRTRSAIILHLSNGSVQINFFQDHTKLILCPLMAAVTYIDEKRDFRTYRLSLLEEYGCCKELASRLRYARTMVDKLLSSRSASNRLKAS
DT40 TDP1 no CPT = qHTS for Inhibitors of human tyrosyl-DNA phosphodiesterase 1 (TDP1): qHTS in cells in absence of CPT | DT40 Tdp1-/- hTDP1 cells, no CPT, ATP luminescence, 48 h | Potency, µM (top dose mostly 46.2 µM), for the others: at the top dose activity change, negative = growth inhibition, most hits filed as inhibitors | actives 15% (n = 420,000); also: nearly all actives have a fitted effect of over 55% in size
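DT40 Tdp1-/-;hTDP1 cells, no CPT (DMSO vehicle only), 400 cells/well; compounds pin-transferred; ≥48 hr, 37 °C; CellTiter-Glo 30 min RT dark, luminescence read.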
VDR inh = blocks the human vitamin D receptor | P11473 | VDR-SRC2-3 peptide fluorescence polarization, 2 h | Potency, µM, inactives show max response, negative = inhibition, hits mostly inhibitors | actives 0.93% (n = 400,000)
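Two reagent solutions held at 4 deg C in the dark were dispensed, compounds pinned at 23 nl, and the mixture incubated 2 h at room temperature. Read-out: fluorescence polarization of VDR–SRC2-3 peptide binding.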
TDP1 inh = TDP1 (human) enzyme inhibition; Q9NUW8; recombinant TDP1, AlphaScreen DNA substrate cleavage; Potency, µM (series often up to 130 µM), for the others: at the top dose activity change, negative = inhibition, most hits filed as inhibitors; actives 0.28% (n = 350,000); AID 485290; also: nearly all actives have a fitted effect of over 40% in size
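Here, a 5' biotin and 3' phosphotyrosine-FITC DNA oligonucleotide reports Tdp1 activity: intact substrate bridges AlphaScreen beads, while cleavage leaves a 3' phosphate and drops signal. All incubations at room temperature.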
TDP1 cell CPT = growth inhibition of DT40 Tdp1-/-;hTDP1 cells with camptothecin (screen for TDP1 inhibitors); AID 686979; chicken DT40 Tdp1-/-;hTDP1 cells + 20 nM CPT, ATP luminescence, 48 h; Potency, µM (doses to about 46.2 µM), without a hit: at the highest dose activity change, negative = growth inhibition, hits mostly inhibitors; actives 12% (n = 420,000); also: nearly all actives have a fitted effect of over 55% in size
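Cell growth measured by CellTiter-Glo luminescence after a minimum 48 h, 37 C compound exposure with 20 nM CPT in Tdp1-knockout DT40 cells stably expressing hTDP1, seeded 400/well; qHTS titration format.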
Starred values were filed as active, the others as inactive; [ ] = remark or other dose. Calls follow the shape of the dose curve; as a rule, active = well fitted curve in the direction sought with a large enough effect; inconclusive = small, poorly fitted or top-dose-only effect, or another doubt; inactive = no such curve, though single readings can be large; an effect the other way counts as inactive or inconclusive. % is scaled to controls: 0 for no effect and ±100 for the full control effect; potency is read from the fitted curve at half-maximal effect.

What do the screens show for `O=C(O)c1ccc(-c2nnn(Cc3cccc(C(F)(F)F)c3)n2)cc1`?
GCN5L2 inh: -2.1%; PLK1 PBD inh: -4.7%; DT40 TDP1 no CPT: -19.9%; VDR inh: -13.8%; TDP1 cell CPT: -6.5%

Results for N#C/C(=C\c1cc(Cl)cc(Cl)c1O)C(=O)NC1CCCCC1 ?
GCN5L2 inh: -13.7%; PLK1 PBD inh: -16.8%; DT40 TDP1 no CPT: inconclusive; VDR inh: -2.3%; TDP1 inh: 0.0%; TDP1 cell CPT: 20.6µM*

How did COc1cc(C(=O)Nc2ccc3nc(N4CCOCC4)sc3c2)cc(OC)c1OC do in these assays?
GCN5L2 inh: -8.2%; PLK1 PBD inh: -0.6%; DT40 TDP1 no CPT: inconclusive; VDR inh: -10.7%; TDP1 inh: 4.2%; TDP1 cell CPT: inconclusive

What do the screens show for `COc1ccc(-c2coc3c(C(=O)NCc4cccc(Cl)c4)cccc23)c(C)c1`?
PLK1 PBD inh: -4.4%; DT40 TDP1 no CPT: 14.6µM*; TDP1 cell CPT: 14.6µM*

What do the screens show for `COc1ccc(NCc2ccc(OC)c(OC)c2)cc1`?
GCN5L2 inh: -6.9%; TDP1 inh: 8.7%

What do the screens show for `O=C(CCc1nc2ccccc2c(=O)[nH]1)NCCN1C(=O)S/C(=C\c2ccc(OC(F)F)cc2)C1=O`?
PLK1 PBD inh: -22.1%; DT40 TDP1 no CPT: 18.4µM*; VDR inh: -4.1%; TDP1 cell CPT: inconclusive

Results for Cc1ccccc1-c1ccccc1CN1[C@@H](C(C)C)COCCS1(=O)=O ?
GCN5L2 inh: -7.8%; PLK1 PBD inh: -0.7%; DT40 TDP1 no CPT: 18.4µM*; VDR inh: 21.9%; TDP1 inh: -4.9%[56.1 µM]; TDP1 cell CPT: inconclusive

How did O=C(NCc1cccc(Cl)c1)c1ccc(-n2cncn2)c2ccoc12 do in these assays?
PLK1 PBD inh: -12.2%; DT40 TDP1 no CPT: inconclusive; TDP1 cell CPT: 16.4µM*

What do the screens show for `CCC(Oc1ccccc1)C(=O)Nc1cccc(OCc2cc(=O)n3cccc(C)c3n2)c1` (stereo not given)?
GCN5L2 inh: 1.7%; DT40 TDP1 no CPT: 16.4µM*; VDR inh: 9.2%; TDP1 inh: 2.7%; TDP1 cell CPT: 23.1µM*

What do the screens show for `COc1cc2c(cc1OC)C1O[C@](CCCCN3C(=O)c4ccccc4C3=O)(C2)Oc2c1c(=O)oc1ccccc21`?
GCN5L2 inh: -10.4%[12.7 µM]

What do the screens show for `COc1ccc(C#Cc2ccc3c(c2)c(=O)c2ccccc2n3C)cc1`?
GCN5L2 inh: -0.7%; PLK1 PBD inh: -4.6%; DT40 TDP1 no CPT: 18.4µM*; VDR inh: -5.8%; TDP1 cell CPT: inconclusive

What do the screens show for `O=P(c1ccccc1)(c1ccccc1)c1nc(-c2ccccc2)oc1NCc1ccccc1`?
GCN5L2 inh: 0.8%; PLK1 PBD inh: -7.3%; DT40 TDP1 no CPT: 18.4µM*; VDR inh: -1.3%; TDP1 inh: 7.2%; TDP1 cell CPT: inconclusive

Results for COc1ccc(Oc2c(Cl)cnn(-c3ccc(F)cc3)c2=O)cc1 ?
GCN5L2 inh: 0.5%; PLK1 PBD inh: 2.2%; DT40 TDP1 no CPT: inconclusive; VDR inh: -1.7%; TDP1 inh: 4.2%; TDP1 cell CPT: inconclusive

How did CCc1ccc(C(=O)Nc2cc(C)ccc2F)s1 do in these assays?
GCN5L2 inh: -7.0%; PLK1 PBD inh: 6.3%; DT40 TDP1 no CPT: inconclusive; VDR inh: -1.1%; TDP1 inh: -3.1%; TDP1 cell CPT: inconclusive

What do the screens show for `Cc1nc2sc(C(=O)N(C)c3ccccc3)c(NC(=O)c3ccccc3Cl)c2c(C)c1C`?
GCN5L2 inh: -3.4%; DT40 TDP1 no CPT: inconclusive; VDR inh: 1.6%; TDP1 inh: 1.9%; TDP1 cell CPT: inconclusive

Results for O=C(CSc1nncn1-c1ccccc1F)NC1CC1 ?
GCN5L2 inh: -3.1%; PLK1 PBD inh: -0.4%; DT40 TDP1 no CPT: -0.4%; VDR inh: 6.2%; TDP1 inh: -1.6%; TDP1 cell CPT: -26.6%

Results for CCOC(=O)[C@]12CCC=C1N(Cc1ccccc1)C(=O)[C@H](CC(=O)NCC13CC4CC(CC(C4)C1)C3)C2 ?
PLK1 PBD inh: -8.4%; DT40 TDP1 no CPT: inconclusive; TDP1 cell CPT: inconclusive

How did Cc1ccc(S(=O)(=O)NC(N)=NCCC[C@@H](N)C(=O)Nc2cc(C(F)(F)F)ccc2Cl)cc1 do in these assays?
TDP1 inh: -1.1%

How did CCOC(=O)COc1ccc(C)cc1C(=O)c1ccn2nc(-c3ccc(F)cc3)cc2n1 do in these assays?
GCN5L2 inh: -3.3%; DT40 TDP1 no CPT: 20.6µM*; VDR inh: -9.6%; TDP1 inh: -1.9%; TDP1 cell CPT: 16.4µM*

Results for COc1ccccc1CC1CC(=O)N(c2cccc(Cl)c2C)C1=O (stereo not given) ?
GCN5L2 inh: -2.6%; PLK1 PBD inh: -5.7%; DT40 TDP1 no CPT: 5.6%; VDR inh: -1.4%; TDP1 cell CPT: 0.9%

How did Oc1ccc(-c2cn3c(n2)SCC3)cc1 do in these assays?
GCN5L2 inh: -3.2%[0.501 µM]; PLK1 PBD inh: -10.0%; DT40 TDP1 no CPT: -22.1%; VDR inh: -5.9%; TDP1 inh: 6.6%; TDP1 cell CPT: -18.4%

Results for Cc1cccc(OCC(O)Cn2c(=N)n(CCN3CCCCC3)c3ccccc32)c1 (stereo not given) ?
GCN5L2 inh: -0.2%; PLK1 PBD inh: -1.6%; DT40 TDP1 no CPT: 13µM*; VDR inh: -10.1%; TDP1 inh: 2.9%; TDP1 cell CPT: 11.6µM*

Results for COc1ccccc1CC(=O)N1CCN(c2cccc(Cl)c2)CC1 ?
GCN5L2 inh: -8.7%; PLK1 PBD inh: -11.3%; DT40 TDP1 no CPT: -27.9%; VDR inh: -15.5%; TDP1 cell CPT: -12.7%

How did COc1cccc(-c2noc(C3CCCN(C(=O)CC(C)(C)C)C3)n2)c1 (stereo not given) do in these assays?
GCN5L2 inh: 0.4%; PLK1 PBD inh: -9.6%; DT40 TDP1 no CPT: inconclusive; VDR inh: -8.1%; TDP1 inh: 0.0%; TDP1 cell CPT: 16.4µM*
